# Test results reported in PubChem BioAssay (NCI).
# Compounds without any hit were thinned out: in the full panel of roughly 83,000, 20% have a hit.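 Plates (96-well) were seeded with cells, treated with compound at one concentration, and incubated for 48 hours before percent growth was determined.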 A number with no mark means an inactive call. The source made the active and inactive calls. Rule for the calls: active = growth percent below 10; inactive = the rest.
# Tests used:
# Assay in all cases: NCI-60 one-dose screen, 48 h (100 = growth as untreated, 0 = no growth, -100 = all killed)
# [1] = tested on: HCT-15 colon; conditions: 10 µM unless noted
# [2] = tested on: HT29 colon; conditions: 10 µM unless noted
# [3] = tested on: SNB-75 CNS; conditions: 10 µM unless noted
# [4] = tested on: SNB-19 CNS; conditions: 10 µM unless noted
# [5] = tested on: U251 CNS; conditions: 10 µM unless noted
# [6] = tested on: PC-3 prostate; conditions: 10 µM unless noted
# [7] = tested on: SK-MEL-5 melanoma; conditions: 10 µM unless noted
# [8] = tested on: UACC-62 melanoma; conditions: 10 µM unless noted
# [9] = tested on: LOX IMVI melanoma; conditions: 10 µM unless noted
# [10] = tested on: SK-MEL-28 melanoma; conditions: 10 µM unless noted
# [11] = tested on: SK-MEL-2 melanoma; conditions: 10 µM unless noted
# [12] = tested on: EKVX NSCLC; conditions: 10 µM unless noted
# [13] = tested on: SN12C renal; conditions: 10 µM unless noted
# [14] = tested on: UO-31 renal; conditions: 10 µM unless noted
# [15] = tested on: ACHN renal; conditions: 10 µM unless noted
# [16] = tested on: CAKI-1 renal; conditions: 10 µM
# [17] = tested on: A498 renal; conditions: 10 µM unless noted
# [18] = tested on: CCRF-CEM leukemia; conditions: 10 µM unless noted
# [19] = tested on: MOLT-4 leukemia; conditions: 10 µM unless noted
# [20] = tested on: TK-10 renal; conditions: 10 µM unless noted
Compound,growth [1],growth [2],growth [3],growth [4],growth [5],growth [6],growth [7],growth [8],growth [9],growth [10],growth [11],growth [12],growth [13],growth [14],growth [15],growth [16],growth [17],growth [18],growth [19],growth [20] [%]
COc1cc(CN(c2ccc(Cl)cc2)C2OC(=O)c3ccccc32)cc(OC)c1OC (stereo not given),38.2%,17.9%,68.6%,74.1%,36%,62.6%,73%,45.6%,44.9%,67.3%,41.6%,59.9%,61.3%,72.4%,85.7%,69.1%,40%,65.7%,35.4%,
CCCC(=O)Oc1ccc(/C(=C(\C)c2ccc(Cl)cc2)c2ccc(OCCN(CC)CC)cc2)cc1,-79.9% (active),-50% (active),-48.1% (active),-38.1% (active),-84.6% (active),-15.4% (active),-99.7% (active),-42.2% (active),-98% (active),-69.8% (active),-74.4% (active),12%,35.3%,-65% (active),-23.2% (active),,11.5%,-18.6% (active),-13.1% (active),
O=C(Nc1ccc(-n2cc(-c3ccncc3)c(-c3ccc(O)c(Cl)c3)n2)cc1)c1ccc(Cl)c(C(F)(F)F)c1,7.89% (active),-33.9% (active),59.7%,40.2%,15.7%,14.4%,-46.7% (active),71.2%,-47.6% (active),44.3%,-0.332% (active),31.8%,45.2%,18.4%,17.4%,20.5%,77.7%,16.2%,16.8%,
Cc1ccc(=O)n(-c2ccc(Br)cc2F)c1,105%,107%,74.9%,105%,98.1%,91.4%,97.3%,101%,94.5%,108%,116%,99.5%,107%,90.7%,94.6%,,84%,99.9%,108%,
COc1ccc2c(c1)C(=O)/C(=C/c1ccc(OCC(=O)c3ccc(Cl)cc3)cc1)O2,98.8%,100%,-0.258% (active),101%,80.9%,50.9%,131%,72.2%,40.1%,104%,87%,82%,92.2%,,98.8%,-53.4% (active),148%,29%,20%,132
COc1cccc(-c2nc3sccn3c2-c2ccnc(NCCNC(=O)c3ccccc3)n2)c1,81.9%,53.5%,92.6%,110%,102%,79.7%,55.3%,24.6%,54.7%,64.2%,73.3%,106%,84.3%,53.8%,65.8%,84.4%,66.3%,52.5%,53.4%,
Cn1cnc([N+](=O)[O-])c1N1c2ccncc2Sc2ccncc21,99%,137%,233%,94.7%,88.7%,93.3%,91.7%,81%,78.5%,149%,94.2%,78.8%,113%,,75.8%,85.7%,93.1%,94.7%,91.6%,132
Nc1nc(Cl)cc(NCCCCNc2cc(Cl)nc(N)n2)n1,114%,109%,108%,101%,99.6%,95.8%,111%,,96.9%,118%,87.6%,102%,126%,96.5%,107%,,174%,84.5%,94.8%,111
Cc1ccc(NC(=O)CN2CCOCC2)cc1Cl,102%,80.6%,97.4%,94.8%,97.7%,74.7%,95.6%,,101%,104%,95.1%,93.2%,93.1%,90.4%,,,61.3%,78.9%,,95.6
CC(CN(C)C)CN1c2ccccc2CCc2ccccc21 (stereo not given),89.9%,56.7%,66.9%,96.8%,85.6%,66.7%,77.9%,,74.5%,84.9%,88.8%,80.6%,73.7%,38.9%,,70.6%,104%,87.1%,81.2%,87.2
c1ccc2c(c1)Oc1cccnc1-n1nccc1-2,108%,99.7%,88.8%,103%,100%,89.7%,95.7%,,96.3%,102%,121%,104%,101%,101%,99.7%,,87.2%,104%,109%,
CC(=O)N1N=C2N(Cc3ccccc3)C(=O)c3c(sc4c3CCCC4)N2C1c1cn(-c2ccccc2)nc1-c1ccc(Cl)cc1 (stereo not given),96.9%,107%,99.3%,94.2%,87.2%,92.6%,102%,95.5%,92.9%,104%,98%,87.9%,103%,,96.6%,101%,103%,92.4%,86.3%,102
CC1(C)N=C(N)N=C(N)N1c1cccc(CCCCc2ccccc2)c1,37.1%,-5.08% (active),-5.66% (active),17.2%,11.5%,-30% (active),-96.7% (active),,13.2%,42.6%,7.3% (active),7.11% (active),9.06% (active),27.2%,33%,,61.7%,7.35% (active),-35.9% (active),17.9
O=C(NOC1OC(CO)C(O)C(O)C1O)Nc1ccccc1 (stereo not given),109%,105%,105%,100%,102%,93.2%,104%,93.7%,96.7%,117%,98.3%,102%,91.6%,,101%,92.1%,120%,91%,79.7%,109
Cl[C@@H]1CCO[C@H](c2cc3ccccc3c3ccccc23)C1,96.9%,98.8%,103%,91.7%,90.6%,92.8%,93%,,97.6%,104%,101%,90.8%,95.4%,89.2%,,,77.2%,85.9%,98%,92.8
O=C(/C=C/c1ccco1)c1cccc(Nc2nc(Nc3ccccc3)nc(Nc3ccccc3)n2)c1,72%,79.1%,60.2%,92.4%,77.1%,66.4%,81.2%,,83.5%,95%,83.9%,77.8%,98.6%,,95.5%,92.8%,-34.7% (active),56.4%,61.7%,141
COc1cc(Nc2ncccc2C(=O)Nc2nc3ccc(F)cc3s2)cc(OC)c1OC,76.2%,79.1%,73.5%,89%,58.5%,39.2%,63.9%,24.4%,57.3%,84%,75.3%,22%,63.2%,,79.9%,18.4%,62.2%,29.7%,74.5%,114
